Only some compounds are listed: those with a hit (about 13% of all), similar ones and a draw of the others.
Shiga inhibitor: A qHTS for Small Molecule Inhibitors of Shiga Toxin | Vero cells, Shiga toxin protein synthesis inhibition reporter | inhibition, % at 38.7 µM | actives 9.2% (n = 290,000) | AID 2315, 2010; in the data active = inhibition mostly above about 28%, no sharp cut-off; inactive = mostly below about 43%; also: 0% is about no effect
Lassa entry inh: qHTS for Inhibitors of binding or entry into cells for Lassa Virus; Lassa virus pseudotype entry inhibition, cell reporter; Potency, µM (highest dose often 37.9 µM), without a hit: at the top dose activity change, negative = inhibition, usual class: inhibitors; actives 1.2% (n = 300,000); AID 540256, 2011; calls by dose curve; tested in HEK293 cells; also: potency is read from the fitted curve at half-maximal effect; % is scaled to controls: 0 for no effect and ±100 for the full control effect; nearly all actives have a fitted effect of over 50% in size
MARV entry inh: qHTS for inhibitors of binding or entry into cells for Marburg Virus. Marburg virus pseudotyped entry inhibition, cell reporter. Potency, µM (series often up to 37.8 µM), without a hit: at the highest dose activity change, negative = inhibition, actives largely listed as inhibitors. actives 1.8% (n = 300,000). AID 540276, 2011; calls by dose curve; tested in HEK293 cells; also: potency is read from the fitted curve at half-maximal effect; % is scaled to controls: 0 for no effect and ±100 for the full control effect
HCV inhibitor: qHTS Assay for Inhibitors of Hepatitis C Virus (HCV); Huh7.5.1 HCVcc-Cre infection, luciferase reporter, 44 h; Potency, µM (highest dose often 41.8 µM), for inactives: top-dose activity change, negative = inhibition, actives largely listed as inhibitors; actives 3.4% (n = 340,000); AID 651820, 2012; active = well fitted inhibition curve with a large enough effect; inconclusive = small, poorly fitted or top-dose-only effect, or another doubt; inactive = no such curve, though single readings can be large or run the other way; also: potency is read from the fitted curve at half-maximal effect; % is scaled to controls: 0 for no effect and ±100 for the full control effect
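HCVcc-Cre virus at an moi near 0.5 was added right after compound to cells cultured 4 h from seeding (1,000 cells/well). Luciferase activity was determined 44 h later, 15 min after substrate addition at RT.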
CHX counter: Cycloheximide Counterscreen for Small Molecule Inhibitors of Shiga Toxin; cell reporter, cycloheximide protein synthesis inhibition counterscreen; max response, %; actives 12% (n = 300,000); AID 2314, 2010; in the data active = max response mostly above about 13%, no sharp cut-off; inactive = mostly below about 14%; also: read at 38.3 µM for the half of the compounds with a filed dose; 0% is about no effect
FMDV inh: High Throughput Screening for Foot and Mouth Disease Virus Antivirals; FMDV antiviral cell-based qHTS; Potency, µM (doses to about 57.9 µM), inactives show at the highest dose activity change, negative = inhibition, usual class: inhibitors; actives 1.2% (n = 410,000); AID 1159524, 2015; calls by dose curve; tested in HEK293T cells; also: read-out not given here; potency is read from the fitted curve at half-maximal effect; % is scaled to controls: 0 for no effect and ±100 for the full control effect; nearly all actives have a fitted effect of over 45% in size
An asterisk follows results filed as active; ? = inconclusive; nt = no result given; [ ] = dose if it differs, or a comment.

SMILES	Shiga inhibitor	Lassa entry inh	MARV entry inh	HCV inhibitor	CHX counter	FMDV inh
COC(=O)[C@]12C(=O)NC[C@H](CN1c1ccc(C(F)(F)F)cc1)N2C	nt	nt	nt	18%	nt	-2%
COc1ccc(C(=O)/C=C/Nc2cccc(O)c2)cc1	-12	23%	3%	17%	-1	0%
CCCCOC(=O)c1ccc(NC(=O)c2c(OC)cccc2OC)cc1	21	?	2%	?	1	-27%
Cc1cccc(NC(=O)CN2CCSc3ccccc32)c1	49*	nt	nt	-11%	34*	-10%
CCCCOC(=O)c1[nH]c2c(c1C)C(=O)CC(c1cc(OC)c(OC)c(OC)c1)C2 (stereo not given)	1	nt	7%	2.5µM*	-3	16µM*
C=CCNC(=S)Nc1cccc2ccccc12	17	-15%	4%	2%	4	nt
CCOC(=O)CSCc1csc(CC(=O)Nc2ccccc2C)n1	nt	nt	nt	-3%	nt	-7%
CC1CCCN(C(=O)CSc2nc3ncccc3[nH]2)C1 (stereo not given)	33*	-7%	14%[46.1 µM]	?	15*	37%
O[C@@H]1C[C@H](c2ccccc2)N(CC2CCCCC2)C[C@H]1n1cc(C2CC2)nn1	nt	nt	nt	nt	nt	-20%
CC(C)CNC(=O)C(=O)N/N=C/c1cccs1	46	?	9%	27%	28*	69%
O=C(c1ccc2c(c1)OCCO2)N1CCN(c2ccccn2)CC1	1	nt	nt	12%	21	-3%
Cc1cc(Br)ccc1OCCCCNCCO	-10	-12%	?	10µM*	-2	-8%
C/C(=N\OCC(=O)NCC(F)(F)F)c1cc2ccccc2o1	71*	?	?	-12%	53*	48%
COc1cc(C(=O)Nc2cccc(-c3nc4cc(C)ccc4o3)c2)cc(OC)c1OC	81*	2%	8%	?	17*	24%
COc1ccc(N2Cc3ccccc3C2=O)cc1	nt	?	?	-6%	35*	-20%
CN(C)/C=N/C(=S)Nc1ccccc1	88	26%	1%[46.1 µM]	10%	19*	0%
CCc1ccc(-c2nc(CS(=O)CC(=O)NCc3ccc(F)cc3)c(C)o2)cc1 (stereo not given)	nt	13%[46.1 µM]	nt	nt	nt	3%
CCOC(=O)c1[nH]c2ccc(C)cc2c1N	61*	?	14%	1%	27*	60%
OCC1CCN(Cc2nc(Cc3ccccc3Cl)no2)CC1	24	-3%[46.1 µM]	-1%[46.1 µM]	26%	12*	13%
COc1ccc(C(=O)CC(=O)C(=O)Nc2cccc(C(C)=O)c2)cc1	24	-1%[46.1 µM]	23%[46.1 µM]	-8%	17*	4%
CCN(Cc1ccccc1)c1ccc(/C=N/N2CCOCC2)cc1	28*	-8%	?	4%	36*	19%
CCOC(=O)c1c(C)[nH]c(N=Nc2ccccc2Cl)c1C	97*	nt	7%	?	65*	43%
O=C(OCC(=O)N1CCc2ccccc2C1)c1cccs1	77*	-14%	3%[14.2 µM]	1%	47*	68%
CCc1noc(C)c1C(=O)Nc1cccc(S(=O)(=O)N2CCCCCC2)c1	nt	0%	1%	?	nt	-22%
O=c1c2c(nc3cc(-c4ccccc4)[nH]n13)CCS2	75*	-7%	?	-8%	43*	1%
SMILES	Shiga inhibitor	Lassa entry inh	MARV entry inh	HCV inhibitor	CHX counter	FMDV inh
O=C(Nc1cccc2cccnc12)c1ccc(-c2cccc(Cl)c2)o1	nt	-1%[46.1 µM]	0%[46.1 µM]	nt	nt	-6%
Cc1cc(N)n2ncc(-c3ccc(F)cc3)c2n1	68*	?	0%[46.1 µM]	10µM*	50*	47%
COc1ccc(-n2nc3c(c2NC(=O)COc2ccccc2)CS(=O)C3)cc1 (stereo not given)	-8	17%	13%	2%	-3	-18%
Cc1cccc2sc(NC(=O)CN3C(=O)C4CC=CCC4C3=O)nc12 (stereo not given)	14	1%	27%[46.1 µM]	8%	-2	4%
Cc1ccc(Nc2nc(Oc3ccc(OCc4ccccc4)nn3)nc(N3CCOCC3)n2)cc1	-21	-3%	?	-5%	-3	?
O=C(Cc1ccccc1)NC(CSSCC(NC(=O)Cc1ccccc1)C(=O)O)C(=O)O (stereo not given)	nt	9%[46.1 µM]	?	12%	nt	23%
Cn1cc(/C=C2\SC(=S)N(NC(=O)c3ccccc3)C2=O)c2ccccc21	-5	-6%	-1%	4%	-1	31%
